Holding throughout (experiment): DAPPL (digital affinity profiling via proximity ligation, sequencing); 10 mM Tris-HCl pH 7.5, 50 mM NaCl, 1 mM DTT, 4% glycerol, room temperature, 30 min; GST-TFs on glutathione beads, 16-mer random dsDNA library, 0.1% formaldehyde crosslink after washing; high values mean tight binding
Holding throughout (conditions): protein: recombinant; tags: N-terminal GST; dsDNA, one strand shown

One assay has as its target T1, ERG (Homo sapiens, UniProt P11308 1-479).
T1 sequence: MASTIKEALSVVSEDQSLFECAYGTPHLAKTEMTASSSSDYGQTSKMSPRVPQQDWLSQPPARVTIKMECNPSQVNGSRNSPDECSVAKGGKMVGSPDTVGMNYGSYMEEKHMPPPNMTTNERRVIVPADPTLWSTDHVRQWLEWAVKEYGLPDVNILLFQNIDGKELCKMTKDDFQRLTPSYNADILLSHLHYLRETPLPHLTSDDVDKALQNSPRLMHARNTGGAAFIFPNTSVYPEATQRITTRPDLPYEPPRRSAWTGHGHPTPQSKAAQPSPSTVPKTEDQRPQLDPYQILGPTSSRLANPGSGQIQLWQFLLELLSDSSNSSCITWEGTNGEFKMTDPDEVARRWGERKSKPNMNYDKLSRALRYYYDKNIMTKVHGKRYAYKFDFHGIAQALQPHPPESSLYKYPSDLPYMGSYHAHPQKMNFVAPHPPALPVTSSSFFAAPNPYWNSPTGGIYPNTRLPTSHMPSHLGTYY
The procedure, abridged: (§1)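 A tag-only sample was pooled with DNA-barcoded human transcription factors that had been expressed in yeast as GST fusions and captured on glutathione beads. The pools were incubated for 30 min at room temperature with 200 nmole of a random double-stranded 16-mer DNA library in Tris/NaCl/DTT/glycerol buffer, then washed, crosslinked with 0.1% formaldehyde, proximity-ligated (BsaI/T4 ligase, 1 h, 37 °C), PCR-amplified and sequenced on an Illumina NextSeq500. Binding signal is each hexamer's read frequency for a factor divided by its frequency for the tag-only sample.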

The next assay deals with ELF1 (Homo sapiens, UniProt P32519 1-619). The gist of the method: as §1
The next assay concerns the target T2, EHF (Homo sapiens, UniProt Q9NZC4 1-300).
T2 sequence: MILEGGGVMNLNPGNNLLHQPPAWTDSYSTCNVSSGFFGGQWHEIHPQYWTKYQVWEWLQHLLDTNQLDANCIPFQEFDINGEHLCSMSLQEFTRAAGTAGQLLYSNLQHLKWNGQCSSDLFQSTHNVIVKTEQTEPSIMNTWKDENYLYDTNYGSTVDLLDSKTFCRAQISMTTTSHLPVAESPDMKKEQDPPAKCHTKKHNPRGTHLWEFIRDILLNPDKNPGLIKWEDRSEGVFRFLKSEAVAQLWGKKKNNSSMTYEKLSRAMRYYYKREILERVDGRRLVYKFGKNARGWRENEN
The gist of the method:
as §1

A further assay addresses SPIB (Homo sapiens, UniProt Q01892 1-262). The gist of the method: as §1
The target in a further assay is T3, ELK3 (Homo sapiens, UniProt P41970 1-407).
T3 sequence: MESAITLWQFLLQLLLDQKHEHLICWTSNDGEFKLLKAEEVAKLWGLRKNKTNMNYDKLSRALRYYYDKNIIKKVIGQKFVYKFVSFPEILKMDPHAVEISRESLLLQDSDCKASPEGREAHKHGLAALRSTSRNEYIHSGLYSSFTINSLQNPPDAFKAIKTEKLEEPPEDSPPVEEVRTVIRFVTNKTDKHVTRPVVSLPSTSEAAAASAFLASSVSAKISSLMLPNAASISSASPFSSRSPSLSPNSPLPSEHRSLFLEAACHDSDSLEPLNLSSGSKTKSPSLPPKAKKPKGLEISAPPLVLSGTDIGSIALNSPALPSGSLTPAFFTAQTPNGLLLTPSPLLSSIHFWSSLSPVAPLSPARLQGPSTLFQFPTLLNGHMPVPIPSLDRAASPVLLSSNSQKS
The procedure, abridged: as §1

The next assay has as its target ETV5 (Homo sapiens, UniProt P41161 1-510). The gist of the method: as §1
For a further assay, the target named is ELF4 (Homo sapiens, UniProt Q99607 1-663). The procedure, abridged:
as §1

In another assay the target is T4, ERF (Homo sapiens, UniProt P50548 1-548).
T4 sequence: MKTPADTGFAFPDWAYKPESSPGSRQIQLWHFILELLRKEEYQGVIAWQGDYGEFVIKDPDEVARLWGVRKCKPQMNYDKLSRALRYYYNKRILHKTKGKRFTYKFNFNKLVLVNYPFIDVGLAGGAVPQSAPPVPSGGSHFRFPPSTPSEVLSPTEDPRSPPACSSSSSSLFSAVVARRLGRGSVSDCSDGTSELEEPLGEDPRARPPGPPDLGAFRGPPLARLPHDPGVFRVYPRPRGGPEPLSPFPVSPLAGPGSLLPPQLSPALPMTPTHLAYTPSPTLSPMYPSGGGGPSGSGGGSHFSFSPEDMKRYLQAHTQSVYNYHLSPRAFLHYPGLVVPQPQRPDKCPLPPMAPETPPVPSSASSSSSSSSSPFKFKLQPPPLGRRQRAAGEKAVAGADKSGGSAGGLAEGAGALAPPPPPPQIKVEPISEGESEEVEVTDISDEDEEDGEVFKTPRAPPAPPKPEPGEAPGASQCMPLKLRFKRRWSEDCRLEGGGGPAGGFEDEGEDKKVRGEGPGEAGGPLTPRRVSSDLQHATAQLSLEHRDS
The procedure, abridged: as §1

The next assay addresses T5, ETS2 (Homo sapiens, UniProt P15036 1-469).
T5 sequence: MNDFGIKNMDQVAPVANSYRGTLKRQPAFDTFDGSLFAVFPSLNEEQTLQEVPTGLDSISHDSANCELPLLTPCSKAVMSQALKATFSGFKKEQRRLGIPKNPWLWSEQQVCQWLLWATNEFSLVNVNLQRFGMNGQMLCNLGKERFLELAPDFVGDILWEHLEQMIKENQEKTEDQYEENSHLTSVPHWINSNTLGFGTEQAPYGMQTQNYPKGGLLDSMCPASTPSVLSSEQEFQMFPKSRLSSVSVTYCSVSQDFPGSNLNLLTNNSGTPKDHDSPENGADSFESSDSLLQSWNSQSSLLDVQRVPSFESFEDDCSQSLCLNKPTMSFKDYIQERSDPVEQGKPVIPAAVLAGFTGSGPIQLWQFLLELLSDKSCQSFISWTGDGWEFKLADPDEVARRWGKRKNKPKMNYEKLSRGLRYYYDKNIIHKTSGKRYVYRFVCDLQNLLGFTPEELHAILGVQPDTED
The gist of the method: as §1

In the next assay the target is T6, ETV7 (Homo sapiens, UniProt Q9Y603 1-341).
T6 sequence: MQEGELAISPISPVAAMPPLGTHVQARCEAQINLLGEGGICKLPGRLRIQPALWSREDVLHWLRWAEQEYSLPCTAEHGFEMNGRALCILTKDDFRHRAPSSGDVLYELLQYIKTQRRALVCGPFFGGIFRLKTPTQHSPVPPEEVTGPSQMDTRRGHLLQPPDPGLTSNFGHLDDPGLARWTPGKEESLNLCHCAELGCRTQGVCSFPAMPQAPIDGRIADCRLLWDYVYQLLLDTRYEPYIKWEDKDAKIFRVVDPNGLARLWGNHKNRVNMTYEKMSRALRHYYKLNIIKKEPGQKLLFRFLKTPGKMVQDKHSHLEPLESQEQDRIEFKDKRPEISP
The gist of the method:
as §1

For the next assay, the target named is T7, ETV3 (Homo sapiens, UniProt P41162-2 1-143).
T7 sequence: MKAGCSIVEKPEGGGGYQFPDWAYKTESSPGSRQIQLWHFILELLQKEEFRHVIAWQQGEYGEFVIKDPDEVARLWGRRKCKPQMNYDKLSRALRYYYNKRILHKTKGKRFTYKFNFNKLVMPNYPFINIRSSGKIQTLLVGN
The gist of the method: as §1

The next assay deals with ETV6 (Homo sapiens, UniProt P41212 1-452). The procedure, abridged: as §1
The next assay has as its target T8, ELK1 (Homo sapiens, UniProt P19419 1-428).
T8 sequence: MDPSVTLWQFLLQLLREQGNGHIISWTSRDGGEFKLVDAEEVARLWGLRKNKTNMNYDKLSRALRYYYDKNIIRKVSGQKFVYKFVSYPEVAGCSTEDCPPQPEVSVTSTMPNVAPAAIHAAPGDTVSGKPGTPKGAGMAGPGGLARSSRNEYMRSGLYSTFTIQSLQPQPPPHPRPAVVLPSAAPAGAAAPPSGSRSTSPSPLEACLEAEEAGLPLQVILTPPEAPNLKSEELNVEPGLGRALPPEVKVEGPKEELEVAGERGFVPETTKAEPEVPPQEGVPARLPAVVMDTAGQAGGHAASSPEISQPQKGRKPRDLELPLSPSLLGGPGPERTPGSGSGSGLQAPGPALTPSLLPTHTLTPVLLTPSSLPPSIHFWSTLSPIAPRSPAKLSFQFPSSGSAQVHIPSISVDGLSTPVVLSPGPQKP
The procedure, abridged: as §1

For another assay, the target named is T9, ELK4 (Homo sapiens, UniProt P28324-2 1-405).
T9 sequence: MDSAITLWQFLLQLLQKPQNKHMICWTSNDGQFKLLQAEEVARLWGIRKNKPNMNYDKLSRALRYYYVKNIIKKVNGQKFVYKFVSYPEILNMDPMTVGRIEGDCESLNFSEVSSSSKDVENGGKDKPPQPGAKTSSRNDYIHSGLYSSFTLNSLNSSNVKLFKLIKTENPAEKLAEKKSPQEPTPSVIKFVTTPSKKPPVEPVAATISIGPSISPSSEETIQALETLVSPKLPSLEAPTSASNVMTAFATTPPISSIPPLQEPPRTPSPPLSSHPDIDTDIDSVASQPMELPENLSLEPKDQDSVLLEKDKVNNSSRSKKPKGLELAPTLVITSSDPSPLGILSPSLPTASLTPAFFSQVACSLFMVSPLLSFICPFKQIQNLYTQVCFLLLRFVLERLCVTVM
The gist of the method:
as §1

The target in the next assay is ETV1 (Homo sapiens, UniProt P50549 1-477). The procedure, abridged:
as §1

Another assay deals with T10, SPDEF (Homo sapiens, UniProt O95238 1-335).
T10 sequence: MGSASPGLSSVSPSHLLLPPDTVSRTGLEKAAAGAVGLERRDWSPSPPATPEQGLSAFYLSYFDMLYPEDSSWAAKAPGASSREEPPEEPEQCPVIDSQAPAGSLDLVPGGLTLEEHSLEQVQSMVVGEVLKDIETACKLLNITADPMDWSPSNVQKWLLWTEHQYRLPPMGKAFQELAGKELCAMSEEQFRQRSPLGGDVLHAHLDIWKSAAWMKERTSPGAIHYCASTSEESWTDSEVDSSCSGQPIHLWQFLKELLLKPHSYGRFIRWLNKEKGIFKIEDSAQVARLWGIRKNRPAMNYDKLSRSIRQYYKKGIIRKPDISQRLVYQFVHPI
The gist of the method: as §1

The target in a further assay is T11, GABPA (Homo sapiens, UniProt Q06546 1-454).
T11 sequence: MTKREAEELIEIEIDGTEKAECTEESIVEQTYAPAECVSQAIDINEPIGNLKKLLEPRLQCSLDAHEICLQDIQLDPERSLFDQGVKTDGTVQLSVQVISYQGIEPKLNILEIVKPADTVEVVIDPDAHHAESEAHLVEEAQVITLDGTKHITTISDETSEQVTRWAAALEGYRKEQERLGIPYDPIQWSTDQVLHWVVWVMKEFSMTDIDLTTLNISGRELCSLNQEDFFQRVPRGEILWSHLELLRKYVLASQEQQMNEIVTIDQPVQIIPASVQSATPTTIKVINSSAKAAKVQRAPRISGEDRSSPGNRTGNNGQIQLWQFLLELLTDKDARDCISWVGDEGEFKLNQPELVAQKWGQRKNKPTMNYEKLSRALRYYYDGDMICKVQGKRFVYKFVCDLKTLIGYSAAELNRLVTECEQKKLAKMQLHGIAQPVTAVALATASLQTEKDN
The gist of the method: as §1

ETV5, sequence (P41161 whole entry): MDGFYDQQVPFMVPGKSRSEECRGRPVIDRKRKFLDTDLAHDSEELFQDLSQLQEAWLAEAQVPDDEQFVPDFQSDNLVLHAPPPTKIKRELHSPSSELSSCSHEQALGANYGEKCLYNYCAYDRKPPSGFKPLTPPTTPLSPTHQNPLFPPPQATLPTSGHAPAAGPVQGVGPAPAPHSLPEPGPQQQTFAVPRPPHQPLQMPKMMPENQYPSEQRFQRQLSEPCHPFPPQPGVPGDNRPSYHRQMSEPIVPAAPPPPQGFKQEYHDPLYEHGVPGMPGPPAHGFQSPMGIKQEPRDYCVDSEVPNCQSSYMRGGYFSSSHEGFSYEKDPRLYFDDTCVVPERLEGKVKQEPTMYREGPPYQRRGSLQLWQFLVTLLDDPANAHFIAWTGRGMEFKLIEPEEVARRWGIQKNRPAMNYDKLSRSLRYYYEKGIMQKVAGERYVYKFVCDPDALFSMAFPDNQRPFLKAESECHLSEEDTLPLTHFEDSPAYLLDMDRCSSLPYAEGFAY
SPIB, sequence (Q01892 whole entry): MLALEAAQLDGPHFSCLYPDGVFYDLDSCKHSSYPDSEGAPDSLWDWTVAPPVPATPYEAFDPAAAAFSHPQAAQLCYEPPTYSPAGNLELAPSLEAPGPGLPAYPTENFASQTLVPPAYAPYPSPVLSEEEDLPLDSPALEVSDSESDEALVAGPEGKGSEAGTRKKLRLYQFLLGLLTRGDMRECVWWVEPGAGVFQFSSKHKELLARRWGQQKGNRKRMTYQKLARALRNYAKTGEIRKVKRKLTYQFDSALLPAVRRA
ELF1, sequence (P32519 whole entry): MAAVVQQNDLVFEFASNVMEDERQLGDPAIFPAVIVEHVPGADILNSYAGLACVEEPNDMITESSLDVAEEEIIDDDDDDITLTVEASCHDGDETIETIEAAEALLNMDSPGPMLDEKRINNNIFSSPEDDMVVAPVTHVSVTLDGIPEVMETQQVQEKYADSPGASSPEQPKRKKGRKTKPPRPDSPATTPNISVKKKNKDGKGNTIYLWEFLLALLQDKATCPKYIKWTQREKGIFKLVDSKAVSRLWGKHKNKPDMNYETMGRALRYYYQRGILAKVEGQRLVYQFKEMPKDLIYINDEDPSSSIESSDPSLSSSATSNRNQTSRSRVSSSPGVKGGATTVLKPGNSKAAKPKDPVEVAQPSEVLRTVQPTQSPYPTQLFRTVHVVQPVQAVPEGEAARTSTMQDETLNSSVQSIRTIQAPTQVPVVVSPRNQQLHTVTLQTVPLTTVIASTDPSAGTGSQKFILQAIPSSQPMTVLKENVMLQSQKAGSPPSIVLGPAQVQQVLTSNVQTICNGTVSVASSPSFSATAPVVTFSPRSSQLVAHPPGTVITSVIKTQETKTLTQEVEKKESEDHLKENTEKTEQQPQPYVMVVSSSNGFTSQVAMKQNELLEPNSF
ETV1, sequence (P50549 whole entry): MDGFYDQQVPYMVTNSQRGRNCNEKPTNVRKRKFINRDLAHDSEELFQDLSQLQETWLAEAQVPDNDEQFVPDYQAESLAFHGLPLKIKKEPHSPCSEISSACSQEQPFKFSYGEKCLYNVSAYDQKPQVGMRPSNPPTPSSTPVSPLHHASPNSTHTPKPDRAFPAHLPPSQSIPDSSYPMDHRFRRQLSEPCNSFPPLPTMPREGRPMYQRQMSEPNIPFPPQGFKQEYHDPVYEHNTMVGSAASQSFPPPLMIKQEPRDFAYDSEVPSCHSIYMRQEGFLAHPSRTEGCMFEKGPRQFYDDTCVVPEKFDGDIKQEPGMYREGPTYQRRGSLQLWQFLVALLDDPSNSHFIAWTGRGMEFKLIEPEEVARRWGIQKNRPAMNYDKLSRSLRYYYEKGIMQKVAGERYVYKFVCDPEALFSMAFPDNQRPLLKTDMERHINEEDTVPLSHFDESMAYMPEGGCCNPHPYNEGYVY
ELF4, sequence (Q99607 whole entry): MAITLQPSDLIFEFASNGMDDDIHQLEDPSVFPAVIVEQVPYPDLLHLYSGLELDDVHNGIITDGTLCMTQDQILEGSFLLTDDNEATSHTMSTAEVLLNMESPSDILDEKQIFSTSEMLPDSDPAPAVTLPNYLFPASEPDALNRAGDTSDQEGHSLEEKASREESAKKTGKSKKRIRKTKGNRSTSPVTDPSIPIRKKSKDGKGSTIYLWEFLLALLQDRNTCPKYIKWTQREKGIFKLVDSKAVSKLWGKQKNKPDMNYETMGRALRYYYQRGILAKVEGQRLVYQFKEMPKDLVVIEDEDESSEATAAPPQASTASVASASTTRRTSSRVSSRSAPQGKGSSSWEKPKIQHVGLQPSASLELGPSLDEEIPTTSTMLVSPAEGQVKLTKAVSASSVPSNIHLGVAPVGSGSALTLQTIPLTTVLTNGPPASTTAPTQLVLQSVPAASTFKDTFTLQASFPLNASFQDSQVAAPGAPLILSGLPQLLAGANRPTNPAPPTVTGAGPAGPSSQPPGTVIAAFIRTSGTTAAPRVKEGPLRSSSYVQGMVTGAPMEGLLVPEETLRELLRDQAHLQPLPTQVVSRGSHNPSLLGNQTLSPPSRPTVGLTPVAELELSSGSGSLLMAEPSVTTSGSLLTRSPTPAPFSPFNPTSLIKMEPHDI
ETV6, sequence (P41212 whole entry): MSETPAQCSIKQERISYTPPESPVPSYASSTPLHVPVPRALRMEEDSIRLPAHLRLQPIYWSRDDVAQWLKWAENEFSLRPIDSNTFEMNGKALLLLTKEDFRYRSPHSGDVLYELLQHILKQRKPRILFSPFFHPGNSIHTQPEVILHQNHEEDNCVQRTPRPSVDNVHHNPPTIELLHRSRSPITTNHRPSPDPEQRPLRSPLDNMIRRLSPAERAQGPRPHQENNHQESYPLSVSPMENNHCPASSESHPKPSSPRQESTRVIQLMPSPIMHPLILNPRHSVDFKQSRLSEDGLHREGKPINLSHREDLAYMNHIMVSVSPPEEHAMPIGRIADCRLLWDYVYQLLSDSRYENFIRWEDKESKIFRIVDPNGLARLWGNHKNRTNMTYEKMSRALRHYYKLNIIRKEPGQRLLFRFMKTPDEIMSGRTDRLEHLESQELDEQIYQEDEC

For the sequence CCACCG, the binding signal with ERG was 1.03 fold enrichment (6-mer frequency, TF over GST control); with ELF1, 1.01 fold enrichment (6-mer frequency, TF over GST control); with EHF it was 1.07 fold enrichment (6-mer frequency, TF over GST control); with SPIB, 1.09 fold enrichment (6-mer frequency, TF over GST control); in the assay with ELK3, 1.06 fold enrichment (6-mer frequency, TF over GST control); with ETV5, 1 fold enrichment (6-mer frequency, TF over GST control). Moreover, the binding signal was 1.11 fold enrichment (6-mer frequency, TF over GST control) with ELF4; 1.2 fold enrichment (6-mer frequency, TF over GST control) in the assay with ERF; 1.02 fold enrichment (6-mer frequency, TF over GST control) in the assay with ETS2; 1.06 fold enrichment (6-mer frequency, TF over GST control) with ETV7; 1.04 fold enrichment (6-mer frequency, TF over GST control) with ETV3; 1.06 fold enrichment (6-mer frequency, TF over GST control) in the assay with ETV6.

Take GTACCA: the binding signal was 1.04 fold enrichment (6-mer frequency, TF over GST control) in the assay with ELK1; 1.01 fold enrichment (6-mer frequency, TF over GST control) in the assay with ELF1; 1.02 fold enrichment (6-mer frequency, TF over GST control) with SPIB; 1.07 fold enrichment (6-mer frequency, TF over GST control) with ETV5; 1.09 fold enrichment (6-mer frequency, TF over GST control) with ELK4; 1 fold enrichment (6-mer frequency, TF over GST control) with ETV1. In addition, the binding signal with ERF is 1.04 fold enrichment (6-mer frequency, TF over GST control); with SPDEF, 1 fold enrichment (6-mer frequency, TF over GST control).

For GTTGGT, the binding signal with GABPA is 1.04 fold enrichment (6-mer frequency, TF over GST control); with ETV5, 1.01 fold enrichment (6-mer frequency, TF over GST control); in the assay with ELK4, 1.09 fold enrichment (6-mer frequency, TF over GST control); with ETV7 it was 1.02 fold enrichment (6-mer frequency, TF over GST control).

These data come from paper PMC7862700, “An all-to-all approach to the identification of sequence-specific readers for epigenetic DNA modifications on cytosine”.
